According to PubChem BioAssay AID1745856 (National Center for Advancing Translational Sciences (NCATS), 2022):
About 270 (0.23%) of roughly 120,000 compounds were called active. Not shown: some 5% with an inconclusive outcome. The entries come from a sample that favours actives as a whole. Values without a mark were called inactive. Calls follow the shape of the full dose curve.

Assay: Primary qHTS Assay for Foot and Mouth Disease Virus Antivirals against NCGC Sytravon and CBC Compound Libraries: Firefly Luciferase Signal; also: nearly all actives have a fitted effect of over 60% in size
Conditions: FMDV antiviral cell assay; series mostly up to 57.5 µM; activity change, negative = inhibition: at the top concentration
% is scaled to controls: 0 for no effect and ±100 for the full control effect; potency is read from the fitted curve at half-maximal effect.

SMILES	Potency	activity change, negative = inhibition [%]
CCC(C)n1cc(/C=C2\NC(=O)N(CC)C2=O)c2ccccc21 (stereo not drawn)	–	-13.7
COC(=O)c1ccc(CNC(=O)CCCNC(=O)C(C)(C)C)cc1	–	2.4
Cc1ccccc1NC(=O)CSc1nc(C2CC2)n(-c2ccccc2)n1	–	2.27
CC(NC(=O)C(=O)Nc1cc(Cl)ccc1Cl)c1ccccc1 (stereo not drawn)	–	0
COc1ccc(/C(=N/OC(=O)c2cccc(F)c2)c2nccc3cc(OC)c(OC)cc23)cc1OC	–	13.5
CCOCCn1c(NCCCOC)nc2c1c(=O)[nH]c(=O)n2C	–	82.8
COc1ccc(CN(C(=O)COc2ccc(C)cc2)c2ccccn2)cc1OC	–	89.2
Cc1c(Cl)cccc1N(CC(=O)Nc1c(C)n(C)n(-c2ccccc2)c1=O)S(C)(=O)=O	–	-3
CCOc1ccccc1-c1nn2c(CN3CCCCC3)nnc2s1	–	-3.75
COc1ccc(/C=C2\CCc3ccccc3C2=O)cc1Br	–	203
CCCCN(C)C(=O)C1CCC(Cn2c(=O)c3sccc3n(Cc3ccccc3)c2=O)CC1 (stereo not drawn)	–	-8.18
Cc1cc(C)c2c(c1)/C(=N/Nc1nc3ccccc3[nH]1)CCC2	4.47 µM (active)	–
Cc1nc(NC(=O)C(C)Sc2nnc(-c3ccccc3F)n2CC(C)C)sc1C (stereo not drawn)	–	-18
COc1ccc(NC(C)=O)cc1S(=O)(=O)NC(c1ccc(F)cc1)c1cccs1 (stereo not drawn)	–	-11.3
COc1ccc(NC(=O)CSCc2cc(=O)n3cc(C)ccc3n2)cc1Cl	–	-10.7
O=C(NCc1coc(-c2cccs2)n1)c1ccc(C(F)(F)F)cc1	–	39.9
Cc1ccccc1C(C)N (stereo not drawn)	–	-5.82
CCCNc1c(NC(=O)Nc2ccccc2C)c(=O)oc2ccccc12	–	15.8
CC1CCC(NC(=O)c2ccccc2SCC#N)CC1 (stereo not drawn)	–	0
Cc1cccc(C)c1Nc1nc(-c2ccccc2)cs1	–	164
Cc1ccc(-c2cc(-c3ccccc3)c(C#N)c(SCCS(=O)Cc3ccccc3)n2)cc1 (stereo not drawn)	–	-13
O=c1[nH]c(=O)n(CCc2ccccc2)c2nccc(-c3ccc(Cl)cc3)c12	–	-0.9
O=C(c1cccs1)c1cn(CCOc2ccc(Cl)cc2)c2ccccc12	–	4.11
Cc1ccc(NC(=O)c2nc(S(=O)(=O)Cc3cccc(C)c3)ncc2Cl)cc1	22.4 µM (active)	–
COc1ccc(-c2cc(C(=O)NC3CC(C)(C)NC(C)(C)C3)c3ccccc3n2)cc1OC	–	-27.7
Cc1cccc(C)c1NC(=O)CN(C)CC(=O)NC(=O)NCc1ccccc1	–	-5.49

SMILES	Potency	activity change, negative = inhibition [%]
CCc1ccc(Nc2nc3ccccc3nc2NS(=O)(=O)c2ccc(F)cc2)cc1	–	4.14
COCCN(CCOC)C(=O)Cc1n[nH]c(=O)c2ccccc12	–	2.66
Cc1nc2ccc(C)c(C)c2s1	–	1.16
Cn1c(=O)[nH]c(=O)c2c(C(=O)O)cc(C3CC3)nc21	–	3.96
O=C(NCc1ccc(F)cc1)c1cc(S(=O)(=O)C2CCS(=O)(=O)C2)ccc1F (stereo not drawn)	–	17.7
COc1ccc(/C=C2\Oc3cc(OS(=O)(=O)c4ccc(C)cc4)ccc3C2=O)c(OC)c1OC	–	0.175
O=C(NC1CC1)C(Sc1c(Cl)cccc1Cl)c1ccccc1 (stereo not drawn)	–	21.7
N#Cc1ccccc1NC(=O)c1cnc2ccccc2n1	–	177
COc1ccc(-c2csc3c2NC(=O)CC3c2ccc(OCC(N)=O)c(OC)c2)cc1 (stereo not drawn)	3.98 µM (active)	–
CCSc1ncc(Cl)c(C(=O)Nc2cc(C)ccc2C)n1	–	-12.3
COCCCNC(=O)Cc1c(C)c2ccc(OC(C)=O)c(OC(C)=O)c2oc1=O	–	36
COc1cccc(CNC(=O)COC(=O)c2c(F)cccc2F)c1	–	18.7
CC(C(=O)Nc1cccc(C#N)c1)n1nnc(-c2cccc(C(F)(F)F)c2)n1 (stereo not drawn)	–	-10.8
CCOc1ccc(CN2CCC(N(C)Cc3ccccc3)CC2)cc1	–	2.31
CCOC(=O)c1cc(NC(=O)c2ccc(-c3ccccc3)cc2)ccc1N1CCOCC1	–	-4.7
CC(Sc1nnc(CCC(N)=O)n1C1CC1)C(=O)c1c[nH]c2ccccc12 (stereo not drawn)	–	0.749
C[C@H](NC(=O)C(c1ccccc1)c1ccccc1)C(=O)O	–	12.3
O=S(Cc1ccccc1)Cc1cccc(F)c1 (stereo not drawn)	–	2.48
Cc1cc(SCC(=O)NC(=O)NCC(C)C)nc2ccccc12	–	18.6
Cc1ccc(N2CCN(C(=O)c3nn(C)c4c3CCc3sccc3-4)CC2)c(C)c1	–	18
CCCS(=O)(=O)c1ncc(Cl)c(C(=O)Nc2scc(-c3ccccc3)c2C(=O)OCC)n1	–	12.2
Cc1ccc2c(Cl)cc(Cl)c(OCC(=O)N3CCCCCC3)c2n1	–	-7.4
COc1ccc(C23CC4CC(CC(C4)C2)C3)cc1C(=O)NC(c1ccccc1)c1ccccc1	–	-0.0842
Cn1nc(C(=O)NCCc2ccc(F)cc2)c2ccccc2c1=O	–	115
CCC1CN(S(=O)(=O)c2cc(-c3cc(C)no3)ccc2C)c2cc(C)ccc2O1 (stereo not drawn)	–	29.8
Cc1cccc(-c2nc3cc(NC(=O)CC(C)C)ccc3o2)c1	–	120

SMILES	Potency	activity change, negative = inhibition [%]
Cc1occc1-c1nnc(SCC(=O)N2c3ccccc3CC2C)o1 (stereo not drawn)	–	5.98
Cc1nccn1CCc1nc2cc(NC(=O)C(C)C)ccc2n1C	–	-8.8
CC1CCC(=NNC(=S)NC2CCCCC2)CC1 (stereo not drawn)	–	37.9
Cc1ccc2nc(-c3ccccn3)cc(C(=O)O)c2c1	–	21.3
O=C(CC12CC3CC(CC(C3)C1)C2)OCC(=O)c1ccc2c(c1)OCO2	–	0
CCCOc1ccc(NC(=O)COc2cccc(C)c2C)c2cccnc12	–	-12.1
O=C(CN1CCN(C(=O)c2nn(Cc3ccccc3)c(=O)c3ccccc23)CC1)Nc1ccc(F)cc1	–	29.2
CCN(CC)C(=O)c1sc2nc(C(C)(C)C)nc(C)c2c1C	–	5.06
Nc1nccnc1C(=O)Nc1cccc(NC(=O)c2ccncc2)c1	–	8.94
Cc1ccc(-c2ccc(CCC(=O)O)n2NC(=O)c2ccc(F)cc2)cc1	–	21.6
Fc1ccc(-c2ccc(CNCc3ccccc3)o2)cc1	–	136
Cc1noc(C)c1CS(=O)(=O)c1ccc(Cl)cc1	–	-0.357
CCN(CC)c1ccc(NS(=O)(=O)c2cc(-c3cc(C)no3)ccc2C)c(C)c1	–	-2.71
O=C1CC(c2cccc(Br)c2)c2c(n3c(nc4ccccc43)[nH]c2=O)N1 (stereo not drawn)	–	-10.9
CCCC(=O)Nc1cccc(-c2cc3cc(F)ccc3[nH]2)c1	–	0
COc1ccc2c(c1OC)C(=O)OC2Nc1nc(-c2ccccc2)cs1 (stereo not drawn)	28.2 µM (active)	–
COc1cc(NC(=O)Cn2c3c(c(=O)n2-c2ccccc2)Cc2cc(Cl)ccc2O3)cc(OC)c1	–	81.6
[O-]/[N+](=C\c1ccc2ccccc2n1)c1ccccc1	–	204
NC(=O)Cn1nc(-c2cccc([N+](=O)[O-])c2)c2ccccc2c1=O	–	-7.8
COc1nc2ccccc2nc1N1CCC(C(=O)Nc2ccccc2F)CC1	–	1.54
Cc1cc(=O)oc2c(C)c(OCC(=O)NCCc3ccc(S(N)(=O)=O)cc3)ccc12	–	-12
O=C(CCc1nc2ccccc2s1)NC1CCCCCC1	–	115
COc1ccc2c(C)c(CC(=O)Nc3nnc(C(C)C)s3)c(=O)oc2c1OC	–	14.8
O=C(Nc1ncn(Cc2ccc(Cl)cc2)n1)c1ccn(COc2ccc(F)cc2F)n1	–	-5.05
COc1ccc2c(C)c(CC(=O)NCc3ccccc3Cl)c(=O)oc2c1	–	17.9
CC(=O)N1CCN(c2c([N+](=O)[O-])cnc3ccc(Br)cc23)CC1	–	-9.98
